Source: PubChem BioAssay (NCI)
Several values for one entry are separate records, joined by “and”; a condition that tells them apart may be missing. Identical values can stand only once. The panel holds about 83,000 compounds, 20% with a hit somewhere; the sample as a whole holds those more often.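 A percent growth of 40 corresponds to 60% growth inhibition; 0 means no net growth; -100 means all cells died. Active threshold: below 10.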 Unmarked numbers belong to inactive results. Activity calls are given as the source filed them.

test system: MDA-MB-468 breast; assay: NCI-60 one-dose screen, 48 h (100 = growth as untreated, 0 = no growth, -100 = all killed); conditions: 10 µM unless noted

Question: For NC(Cc1ccc2c(c1)OCO2)c1ccc2c(c1)OCO2 (stereo not given), which growth is on record?
Answer: Its growth is 96%.

Question: With CC(C)COC(C[N+](=O)[O-])C(Cl)(Cl)Cl (stereo not given) as the compound, how does the growth read?
Answer: The growth was 112%.

Question: Which growth does the source give for CC(=O)OC1CCC2C3CCC4=C/C(=N/OC(=O)c5ccc(N(CCCl)CCCl)cc5)CCC4(C)C3CC(C)C12 (stereo not given) here?
Answer: Its growth is 67.2%.

Question: With COC(=O)[C@@H](C)C[C@H](Cc1ccccc1)NC(=O)c1nc([C@@H](C[C@H](C(C)C)N(C)C(=O)[C@@H](NC(=O)[C@H]2CC(=O)CCN2C)C(C)C)OC(C)=O)sc1C(C)C as the compound, how does the growth read?
Answer: Its growth is 7.54% (active).

Question: COC(=O)[C@@H](C)C[C@H](Cc1ccccc1)NC(=O)c1cccc([C@@H](C[C@H](C(C)C)N(C)C(=O)[C@@H](NC(=O)[C@H]2CCCCN2C)C(C)C)OC(C)=O)n1 was tested. Which growth did it give?
Answer: Its growth is 10.1%.

Question: With O=C1C2C(C(=O)[N]1[Hg][c]1ccccc1)C1(Cl)C(Cl)=C(Cl)C2(Cl)C1(Cl)Cl (stereo not given) as the compound, how does the growth read?
Answer: The growth was -72.7% (active).

Question: O=C(O)c1nn(Cc2ccc(Cl)cc2)c2ccccc12 was tested. Which growth did it give?
Answer: The growth was 105%.

Question: For Oc1cccc2cccnc12, which growth is on record?
Answer: The growth was 25% and 96.3% and 106%.

Question: For CC(Cc1ccc2c(c1)OCO2)NN (stereo not given), which growth is on record?
Answer: Its growth is 105%.

Question: CC1=C[C@H]2O[C@@H]3C[C@@H](O)[C@](C)([C@@]2(C)CC1)[C@@]31CO1 was tested. Which growth did it give?
Answer: The growth was 28.7%.

Question: How did the growth turn out when CCn1c2ccccc2c2cc(C(=O)c3cccc4c3CCCN4)ccc21 was run?
Answer: Its growth is 96.4%.

Question: Which growth does the source give for N#CC(C#N)=Cc1cccc(F)c1 here?
Answer: Its growth is 109%.

Question: CC1(C)N=C(N)N=C(N)N1c1ccc(OCCCCNC(=O)c2ccc(S(=O)(=O)F)cc2)c(Cl)c1 was tested. Which growth did it give?
Answer: The growth was 64.7%.

Question: With CC1(C)CC2(CC(C)(C)c3cc(O)c(O)cc32)c2cc(O)c(O)cc21 as the compound, how does the growth read?
Answer: The growth was 83.1%.

Question: How did the growth turn out when CC(=O)Cc1ccc2c(c1)OCO2 was run?
Answer: The growth was 103%.

Question: How did the growth turn out when c1cc2c(c3c1CCNC3)OCO2 was run?
Answer: The growth was 87.4%.

Question: O=NN1CCCc2cccc(O)c21 was tested. Which growth did it give?
Answer: Its growth is 67.7%.

Question: With Oc1ccccc1C=NCCN=Cc1ccccc1O as the compound, how does the growth read?
Answer: Its growth is 107%.

Question: How did the growth turn out when CC[C@H](C)[C@H](NC(=O)[C@H]1CCCCN1C)C(=O)N(C)[C@H](CC(=O)c1nc(C(=O)N[C@@H](Cc2ccccc2)C[C@H](C)C(=O)O)cs1)C(C)C was run?
Answer: The growth was 62.3%.

Question: With Cc1nnc([S-])s1.[Au+].c1ccc([PH+](c2ccccc2)c2ccccc2)cc1 as the compound, how does the growth read?
Answer: The growth was -68.6% (active).

Question: With C=CC[n+]1ccc(-c2cc[n+](CC=C)cc2)cc1 as the compound, how does the growth read?
Answer: Its growth is 66.6%.

Question: With CCOC(=O)[C@@H](C)C[C@H](Cc1ccccc1)NC(=O)c1nc([C@@H](C[C@H](C(C)C)N(C)C(=O)[C@@H](NC(=O)[C@H]2CCCCN2C)C(C)C)OC(C)=O)sc1CCOCc1ccccc1 as the compound, how does the growth read?
Answer: The growth was -48.6% (active).

Question: How did the growth turn out when OCCNC1CCCCC1 was run?
Answer: The growth was 109%.

Question: How did the growth turn out when CN1CCc2cc3c(cc2C1O)OCO3 (stereo not given) was run?
Answer: The growth was 99.4% and 108%.

Question: How did the growth turn out when C/C1=C/C(=O)O[C@@H]2C[C@@H](CC[C@H](C)/C=C\C=C\CC1)O[C@@](OCCc1ccccc1)([C@@H]1CSC(=O)N1)C2 was run?
Answer: Its growth is 12.2%.

Question: For CN1CCN(C(=O)COc2ccc(/C=C3\CC4C5CC=C6CC(Cl)CCC6(C)C5CCC4(C)C3=O)cc2)CC1 (stereo not given), which growth is on record?
Answer: The growth was 66.6%.

Question: Which growth does the source give for CCOC(=O)/C(C#N)=C/c1ccc(N(CCCl)CCCl)cc1 here?
Answer: The growth was 64.2%.

Question: Which growth does the source give for O=C(CCCN1CCC2(CC1)C(=O)NCN2c1ccccc1)c1ccc(F)cc1 here?
Answer: The growth was 103% and 32.6%.

Question: With C#COc1cccc(Nc2ncnc3cc(NC(=O)CF)ccc23)c1 as the compound, how does the growth read?
Answer: Its growth is 80.2% [6.25 µM].

Question: With O=C(CC1(O)C(=O)Nc2ccc(Cl)cc21)c1ccc(C(=O)NCC2CCC3(CC2)OOC2(CCCCC2)OO3)cc1 (stereo not given) as the compound, how does the growth read?
Answer: The growth was 18%.

Question: O=C1CN2CCC1CC2 was tested. Which growth did it give?
Answer: The growth was 104%.

Question: COP(=S)(N1CC1)N1CC1 was tested. Which growth did it give?
Answer: Its growth is 110%.

Question: How did the growth turn out when COc1cc2c(cc1OC)CN(C)C(C)C2 (stereo not given) was run?
Answer: The growth was 97.9%.

Question: Which growth does the source give for CC(=O)OC1CCC2(C)C(CCC3C2CC(=O)C2(C)C3CC(Sc3ccc(N(CCCl)CCCl)cc3)C2C(C)=O)C1 (stereo not given) here?
Answer: Its growth is 86.6%.

Question: How did the growth turn out when COC(=O)CCC1=C(C)c2cc3[n-]c(cc4nc(cc5[n-]c(cc1n2)c(CCC(=O)OC)c5C)C=C4C)cc3C.[Cd+2] was run?
Answer: Its growth is 81.6%.

Question: With CC(=O)O[C@H]1CC[C@H]2[C@@H]3CC[C@H]4CC=C(C)C[C@]4(C)[C@H]3CC[C@]12C as the compound, how does the growth read?
Answer: Its growth is 105%.

Question: Which growth does the source give for C/C(=C\c1ccn(-c2ccc(N)cc2)n1)[C@@H]1C[C@@H]2O[C@]2(C)CCC[C@H](C)[C@H](O)[C@@H](C)C(=O)C(C)(C)[C@@H](O)CC(=O)O1 here?
Answer: The growth was 13.9%.

Question: For CC(=O)O[C@H]1CCC2(C)C(=CCC3C2CCC2(C)/C(=N/OC(=O)c4ccc(N(CCCl)CCCl)cc4)CCC32)C1 (stereo not given in full), which growth is on record?
Answer: Its growth is 79.9%.

Question: With N#CC(N)c1ccccc1 (stereo not given) as the compound, how does the growth read?
Answer: Its growth is 98.9%.

Question: O=C1CN=C(c2ccc(Cl)cc2)c2sccc2N1 was tested. Which growth did it give?
Answer: The growth was 104%.
